# Assay results reported in PubChem BioAssay (EPA / NIEHS).
# Active and inactive are the calls of the source. The calls were made as follows: active = hit-call score of the fitted dose curve at least 0.9, where 1 is the maximum; inconclusive = response in the unintended direction; inactive = score below 0.9.
# Biological target: Estrogen receptor (Homo sapiens) (UniProt P03372)
# Assay: OT_ERa_GFPERaERE_0120: Odyssey Thera (OT) 2-hour HeLa Transcription Induction Assay for Estrogen Receptor (AID 2283382)
# Description: OT_ERa_GFPERaERE_0120 is a cell-based, single-readout assay that uses HeLa, a human cervix cell line, with measurements taken at 2 hours after chemical dosing in a 384-well plate.OT_ERa_GFPERaERE_0120 is one of one assay component(s) measured or calculated from the OT_ERa_GFPERaERE_0120 assay. It is designed to make measurements of fluorescent protein induction, a form of inducible reporter, as detected with optical microscopy: fluorescence microscopy signals by Microscopy technology.Data from the assay component OT_ERa_GFPERaERE_0120 was analyzed into 1 assay endpoint. This assay endpoint, OT_ERa_EREGFP_0120, was analyzed in the positive analysis fitting direction relative to DMSO as the negative control and baseline of activity. Using a type of inducible reporter, measures of receptor for gain-of-signal activity can be used to understand the reporter gene at the pathway-level as they relate to the gene ESR1. Furthermore, this assay endpoint can be referred to as a primary readout, because the performed assay has only produced 1 assay endpoint. To generalize the intended target to other relatable targets, this assay endpoint is annotated to the nuclear receptor intended target family, where the subfamily is steroidal.
# All assay endpoints are quantified using high content image analysis algorithms.
# Estrogen receptor (Homo sapiens), sequence (P03372 whole entry, looked up): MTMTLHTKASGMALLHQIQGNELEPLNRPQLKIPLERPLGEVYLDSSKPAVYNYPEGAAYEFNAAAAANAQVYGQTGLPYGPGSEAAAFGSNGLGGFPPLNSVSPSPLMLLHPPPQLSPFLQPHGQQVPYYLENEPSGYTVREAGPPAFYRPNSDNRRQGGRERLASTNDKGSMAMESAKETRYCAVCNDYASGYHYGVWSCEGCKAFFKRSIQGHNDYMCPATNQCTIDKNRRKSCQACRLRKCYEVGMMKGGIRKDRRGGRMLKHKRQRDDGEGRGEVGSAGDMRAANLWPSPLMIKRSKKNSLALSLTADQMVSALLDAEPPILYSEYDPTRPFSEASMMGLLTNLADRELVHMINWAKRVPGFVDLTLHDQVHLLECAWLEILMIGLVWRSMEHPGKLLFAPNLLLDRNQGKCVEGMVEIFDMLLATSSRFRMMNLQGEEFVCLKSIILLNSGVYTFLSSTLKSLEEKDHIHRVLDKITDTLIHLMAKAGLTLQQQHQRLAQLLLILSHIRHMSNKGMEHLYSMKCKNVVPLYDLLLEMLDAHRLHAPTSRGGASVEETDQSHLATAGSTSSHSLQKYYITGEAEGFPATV
Structure (SMILES),outcome,AC50
Clc1cc(Cl)c(Cl)cc1Cl,inactive,–
CC=Cc1ccc(O)c(OC)c1,inactive,–
COCCOC[C@H](CC1(C(=O)NC2CCC(C(=O)O)CC2)CCCC1)C(=O)Oc1ccc2c(c1)CCC2 (stereo not given in full),inactive,–
COc1ccc(C)cc1N,inactive,–
C[Si]1(C)O[Si](C)(C)O[Si](C)(C)O[Si](C)(C)O1,inactive,–
CCCCCC(=O)O,inactive,–
Cc1ccc(C)c(C)c1,inactive,–
CCCCCCCC=O,inactive,–
Nc1ccccc1N,inactive,–
CC(C)c1ccc(C(=O)N=C(N)N)cc1S(C)(=O)=O,inactive,–
CCCCC(CC)COC(=O)CC(C(=O)OCC(CC)CCCC)S(=O)(=O)O (stereo not given),–,21.3 µM (active)
Nc1ccc2c(c1)C(=O)c1ccccc1C2=O,inactive,–
CC1(C)CC(N=C=O)CC(C)(CN=C=O)C1 (stereo not given),inactive,–
OC[C@@H](O)[C@@H](O)[C@H](O)[C@H](O)CO,inactive,–
Oc1ccc2ccccc2c1N=Nc1ccccc1,inactive,–
COc1cc(-c2nc(NC(=O)c3cc4cc(C)cc(C)c4n3CC(=O)O)sc2CCC2CCCCC2)c(OC)cc1Cl,inactive,–
NCC1(Cc2noc(=O)[nH]2)CCCCC1,inactive,–
CCOc1ccc2c(c1)C(C)=CC(C)(C)N2,inactive,–
FC(F)(F)C(F)(F)C(F)(F)C(F)(F)C(F)(F)C(F)(F)CCI,inactive,–
CC(=O)OC/C=C(\C)CCC=C(C)C,inactive,–

Structure (SMILES),outcome,AC50
O=C(N[C@@H](Cc1ccccc1)[C@@H](O)C(=O)N1C[C@@H](O)[C@@H](O)C1)c1cc2cc(Cl)ccc2[nH]1,inactive,–
CCCCCCCCCCC,inactive,–
NCCO,inactive,–
O=c1[nH]cc(F)c(=O)[nH]1,inactive,–
CCCCc1ccc2c(n1)[C@@H](c1ccc(OC)cc1C[C@H](C)C(=O)O)[C@H](C(=O)O)[C@H]2c1ccc2c(c1)OCO2,inactive,–
Oc1ccc2c(c1)OC[C@@H](N1CCC(O)(c3ccc(F)cc3)CC1)[C@H]2O,inactive,–
O=C(O)CCCCC(=O)O,inactive,–
C[C@]12C=CC(=O)C=C1CC[C@@H]1[C@@H]2C(=O)C[C@@]2(C)[C@H]1CC[C@]2(O)C(=O)CO,inactive,–
CC(=O)Oc1ccccc1C(=O)O,inactive,–
c1cc(-c2ccncc2)ccn1,inactive,–
O=C(O)Cc1ccccc1Nc1c(Cl)cccc1Cl,inactive,–
Cc1cccc(Nc2cc(Cl)nc(SCC(=O)O)n2)c1C,inactive,–
CCc1c(C(=O)NN2CCCCC2)nn(-c2ccc(Cl)cc2Cl)c1-c1ccc(Br)cc1,inactive,–
CCCCCCCCCCCCCCCC,inactive,–
Cc1cc(=O)[nH]c(=S)[nH]1,inactive,–
CN[C@H]1CC[C@@H](c2ccc(Cl)c(Cl)c2)c2ccc(S(N)(=O)=O)cc21,inactive,–
Cc1ccccc1Cl,inactive,–
CCCCCCOCCO,inactive,–
CCCCCCCCCCCCCCCCCC(=O)O,inactive,–
COc1cc(C=O)ccc1O,inactive,–
